Compound activity as filed in PubChem.
A selection: hits, their analogues and other compounds. The true share with any hit is near 2.7%.
ERG Ets-DNA blk: qHTS for Small Molecule Inhibitors of the ERG Ets/DNA interaction | Transcriptional regulator ERG (Homo sapiens), P11308 | fluorescence polarization, His-ERG Ets domain / labelled DNA | Potency, µM (titrated, usually from 76.9 µM), for the others: at the top dose FP activity, negative = inhibition, most hits filed as inhibitors | hit rate 0.028% among 370,000 | AID 624246, 2012; active = well fitted inhibition curve with a large enough effect in the polarisation, with a control signal flat; inconclusive = small, poorly fitted or top-dose-only effect, or effect the other way, or a change in a side signal; inactive = no such curve, though single readings can be large or run the other way; the % refers to the polarisation;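 note: polarization taken with two DNA probes labelled with fluorescein and Texas red; potency is the fitted concentration of half-maximal effect; % of control where 0% means no effect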
Target sequence (P11308 whole entry, looked up, the tested form may be a part): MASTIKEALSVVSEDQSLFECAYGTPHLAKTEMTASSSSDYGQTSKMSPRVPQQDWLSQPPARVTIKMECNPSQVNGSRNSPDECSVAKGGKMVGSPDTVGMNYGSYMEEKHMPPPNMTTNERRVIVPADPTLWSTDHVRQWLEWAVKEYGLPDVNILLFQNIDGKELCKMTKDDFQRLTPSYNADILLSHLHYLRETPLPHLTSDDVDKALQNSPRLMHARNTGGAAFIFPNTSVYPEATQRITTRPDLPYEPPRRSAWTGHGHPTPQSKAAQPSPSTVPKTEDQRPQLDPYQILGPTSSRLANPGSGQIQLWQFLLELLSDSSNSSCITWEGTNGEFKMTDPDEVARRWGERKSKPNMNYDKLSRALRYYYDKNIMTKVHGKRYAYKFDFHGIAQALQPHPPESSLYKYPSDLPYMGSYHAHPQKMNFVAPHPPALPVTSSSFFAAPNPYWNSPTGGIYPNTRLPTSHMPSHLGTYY
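His-tagged ERG Ets domain (1 uM in the protein solution; 300mM KCl, 50mM Tris-HCl, 1mM EDTA, 1mM DTT, pH 7.5) received compound, then a probe mix of 5 nM fluorescein-DNA and 100nM Texas-615-DNA. Fluorescence polarization was read for both dyes.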
Nrf2 activator: qHTS of Nrf2 Activators | hit rate 0.31% among 410,000 | AREc32 ARE-luciferase reporter (MCF7-derived line), luminescence, 24 h | Potency, µM (series often up to 46.1 µM), without a hit: top-dose activation, usual class: activators; note: potency is the fitted concentration of half-maximal effect; % of control where 0% means no effect; nearly all actives have a fitted effect of over 65% in size
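ARE activation measured as luciferase luminescence (Steady-Glo, 30 min RT) in AREc32_Fluc cells after 24 hr compound exposure at 37 deg C, 5% CO2; cells seeded overnight at 1000/well in OPTI-MEM, 5% FBS.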
LDHA block: qHTS assay for inhibitors of human lactate dehydrogenase | L-lactate dehydrogenase A chain (Homo sapiens), P00338 | purified LDHA, NADH/diaphorase-resazurin fluorescence; stronger effect = lower value | activity change, % (values are at about 110 or 230 µM) | hit rate 0.15% among 480,000 | AID 1347041, 2019; in the data active = activity change below about -30%; inconclusive = mostly about -25% to -30%;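 note: plate controls were DMSO wells for no effect and wells without enzyme for full effect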
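Human LDH5 at 2 nM final in Tris HCl pH 7.4 with 0.06 mM NADH and 0.2 mM pyruvate, reacted 5 minutes at room temperature. Remaining NADH coupled via diaphorase/resazurin; resorufin fluorescence read at 0 and 20 minutes, normalized to enzyme-free and DMSO wells.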
Nrf2 block: Nrf2 qHTS screen for inhibitors; A549 ARE-Fluc reporter, luciferase luminescence, 18-24 h; Potency, µM (titrated, usually from 46 µM), without a hit: at the top dose activity change, negative = inhibition, usual class: inhibitors; hit rate 2.1% among 360,000; note: potency is the fitted concentration of half-maximal effect; % is set by controls: 0 for no effect and ±100 for the full control effect; nearly all actives have a fitted effect of over 60% in size
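Reporter: ARE-Fluc in A549. Exposure: 18-24 h, 37 °C, 5% CO2, 5% FBS OPTI-MEM. Readouts: fluorescent cytotoxicity (CellTiter-Fluor), then luminescent Nrf2 signal after BugLite.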
ALOX12 inh: Primary qHTS assay for inhibitors of human arachidonate 12S-lipoxygenase (ALOX12): Round 2. purified 12hLO, xylenol orange hydroperoxide absorbance. hit rate 1.1% among 580,000. Polyunsaturated fatty acid lipoxygenase ALOX12 (Homo sapiens), P18054. AID 1671190, 2021. Potency, µM (top dose mostly 108 µM), for the others: at the top dose activity change, negative = inhibition, actives largely listed as inhibitors; note: potency is the fitted concentration of half-maximal effect; % is set by controls: 0 for no effect and ±100 for the full control effect
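Purified human 12hLO at 150 nM in 25 mM Hepes, 0.01% Triton X-100, pH 7.0, preincubated 15 min at room temperature with compound. Reaction started with 40 uM arachidonic acid, 30 min at room temperature. Hydroperoxide measured by Fe-xylenol orange, 573/405 nm absorbance ratio.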
A549 tox: Nrf2 qHTS screen for inhibitors: counterscreen for cytotoxicity; A549 ARE-Fluc cells, CellTiter-Fluor viability, 18-24 h; Potency, µM (titrated, usually from 46 µM), for inactives: top-dose activity change, negative = cytotoxicity, usual class: inhibitors; hit rate 0.16% among 390,000; AID 504648, 2011; note: potency is the fitted concentration of half-maximal effect; % is set by controls: 0 for no effect and ±100 for the full control effect
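A549 ARE_Fluc cells in 5% FBS OPTI-MEM were exposed to compounds in concentration-response for 18-24 h at 37 deg C. Viability was read by CellTiter-Fluor fluorescence (Ex 405/Em 525) after 30 min, before the luciferase read.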
Starred values were filed as active, the others as inactive; ? = inconclusive; · = no result given; [ ] = remark or other dose. Unless noted, calls come from the whole dose curve; as a rule, active = well fitted curve in the direction sought with a large enough effect; inconclusive = small, poorly fitted or top-dose-only effect, or another doubt; inactive = no such curve, though single readings can be large; an effect the other way counts as inactive or inconclusive.

SMILES | ERG Ets-DNA blk | Nrf2 activator | LDHA block | Nrf2 block | ALOX12 inh | A549 tox
O=C(NC[C@H]1O[C@@H](CO)[C@@H](O)[C@H]1N1CCN(c2ccccn2)CC1)c1ccccc1 | · | · | · | · | 2.3% | ·
COc1ccc(OC)c(CC2C(=O)Nc3ccc(Br)cc32)c1 (configuration not stated) | -0.2% | -1.0% | 12.6 | 23.1µM* | ? | 0.0%
CN(Cc1ccccc1)C(=O)c1cccc(NC(=O)Cc2ccc(NC(=O)C3CCN(C(=O)CCc4ccccc4)CC3)cc2)c1 | -4.6% | 4.1% | -0.8 | 16.4µM* | 1.5% | -16.7%
CSc1ccc(C2C(C#N)=C(N)Oc3c2ccc2ccccc32)cc1 (configuration not stated) | · | · | 11.6 | · | 0.0% | ·
CC(C)N(Cc1ccccn1)C(=O)c1cc(-c2cccs2)nc2ccccc12 | · | · | 1.4 | · | ? | ·
O=C(Nc1ccc(F)cc1)c1ccc(S(=O)(=O)NCC2CCCO2)cc1 (configuration not stated) | · | -0.5% | -4.9 | 23.1µM* | 15.3% | 23.1µM*
O=C(c1ccc(S(=O)(=O)NCC2CCCO2)cc1)N1CCc2ccccc21 (configuration not stated) | 0.1% | -0.6% | -6.7 | 25.9µM* | 300.1% | -21.7%
Cc1ccc2nc(-c3ccc(O)c(O)c3)cn2c1 | 5.4% | 10.0% | 22.6 | ? | 17.8µM* | 0.0%
COc1cc(NC(=S)Nc2ncccc2C)cc(OC)c1OC | 4.8% | 5.3% | 0.9 | 0.7% | 15.8µM* | 2.2%
COc1ccc([C@@H]2[C@@H](C(N)=O)C2(C#N)C#N)cc1 | · | · | 3.4 | · | 13.5% | ·
O=C1/C(=C/c2ccc(O)c(O)c2)Oc2cc(O)ccc21 | 96.8% | 23.6% | 3.7 | -11.9% | 11.2µM* | -25.9%
CC(Sc1ccc2c(c1)OCCCO2)C(=O)Nc1ccc(Br)cc1 (configuration not stated) | · | · | 17.3 | · | ? | ·
O=C(c1ccc(F)cc1)N1CCC2(CC1)NC(=O)N(c1ccccc1Cl)N2 | · | · | · | · | 1.26µM* | ·
c1ccc(-c2nc(N3CCCCCC3)nc(-n3ccnc3)n2)cc1 | -4.7% | 3.4% | -2.6 | 3.5% | 0.0% | 6.7%
Cc1ccc(NCc2n[nH]c(=S)n2-c2ccccc2)cc1 | -6.4% | -0.3% | -0.4 | 0.3% | 28.2µM* | -2.8%
COc1ccc(-c2cnc([C@@H]3COCCN3C3CCCCC3)[nH]2)cc1 | · | · | · | · | -2.8%[176 µM] | ·
CCCNC(=O)c1cnn2c(C(F)F)cc(-c3ccccc3)nc12 | 3.3% | -1.3% | -5.5 | 23.1µM* | -21.8% | ?
Cc1onc(-c2ccccc2Cl)c1C(=O)NCC(=O)O | 0.2% | -0.5% | -10.7 | 11.7% | 0.0% | 0.8%
CCCn1nc(C)cc1CN(C)c1ccc(NC(=O)c2ccccc2C)cc1C(=O)O | · | · | 2.2 | · | 10µM* | ·
COc1ccc(N=c2cc(-c3ccc(OC)cc3)oc3ccccc23)cc1 | 9.4% | 6.8% | -6.4 | 16.4µM* | -14.6% | ?
COc1ccc2c(c1)cc(C(=O)NC(C)c1ccccc1)n2C (configuration not stated) | · | · | 0.9 | · | ? | ·
CN(CC(=O)Nc1cccc(S(=O)(=O)N2CCCC2)c1)CC(=O)Nc1ccc(Cl)c(C(F)(F)F)c1 | 1.8% | 0.7% | -4.2 | 25.9µM* | 1.0% | ?
CC(C)c1ccc(NC(=S)NC2CCCCCC2)cc1 | 6.9% | 3.3% | -5.0 | ? | -21.4% | 2.2%
Cc1cc(Br)cc2c1NC(=O)C2(c1c(C)n(C)n(-c2ccccc2)c1=O)c1c(C)n(C)n(-c2ccccc2)c1=O | -13.6% | -0.8% | -1.1 | -4.3% | 3.0% | 0.8%
C/C(=N/NC(=S)Nc1ccc(SC(F)F)cc1)c1cccc(C(F)(F)F)c1 | · | · | -1.9 | · | ? | ·
SMILES | ERG Ets-DNA blk | Nrf2 activator | LDHA block | Nrf2 block | ALOX12 inh | A549 tox
COc1ccc(CNC(=O)CC2CCN(C(=O)c3ccc4nc(-c5ccc(C)cc5)oc4c3)CC2)cc1 | · | · | 0.3 | · | ? | ·
Cc1cc(-c2sccc2C)nc(-n2cccc2)n1 | 4.6% | 5.62µM* | 0.2 | 10.2% | -0.2% | -5.1%
Cc1cc(OCC(=O)Nc2ccc(N3CCN(C(=O)c4ccco4)CC3)cc2)cc(C)c1Cl | 0.4% | -1.1% | -4.2 | 8.2µM* | -10.6% | -21.3%
CCCCc1cc(C[C@H]2CNCC[C@H]2CC(=O)Nc2ccccc2)no1 | · | · | · | · | 11.6%[176 µM] | ·
O=C(CC(Sc1ccccc1)c1cccs1)c1ccco1 (configuration not stated) | · | 17.8µM* | -1.6 | 9.6% | -4.2% | -3.6%
CC(Oc1ccc(Br)cc1)C(=O)Nc1nc(-c2ccccn2)cs1 (configuration not stated) | 4.5% | ? | -3.6 | 16.4µM* | ? | ?
CC1Cc2cc(S(N)(=O)=O)ccc2N1CC(=O)Nc1ccc(Cl)cc1F (configuration not stated) | · | · | -4.8 | · | ? | ·
O=C(NNC(=O)C1CCOC1)c1cccc([N+](=O)[O-])c1 (configuration not stated) | · | · | -3.5 | · | -29.2% | ·
O=c1cc(CSc2nnnn2-c2ccccc2)[nH]n1-c1ccc(Cl)cc1 | · | · | 0.3 | · | 39.8µM* | ·
Clc1cccc(CON/C=N/c2ncnc3sccc23)c1 | 0.3% | -0.6% | -7.0 | 16.4µM* | ? | -4.3%
Cc1c(C(=O)N2CCC(C)CC2)sc2ncnc(N(C)c3ccccc3)c12 | -3.3% | -0.1% | -7.1 | 18.4µM* | ? | -8.7%
Cc1ccc(Cl)cc1NC(=O)CN(Cc1ccc(Cl)cc1)S(C)(=O)=O | · | · | -2.3 | · | -9.0% | ·
CC(=O)NC1(C)CCN(Cc2cnc(-c3ccccc3OCc3ccccc3)s2)CC1 | · | · | · | · | 8.91µM* | ·
CN1Cc2ncnc(NCCc3ccc(F)cc3)c2CN(c2ccc(Cl)cc2)C1=O | · | · | · | · | 70.8µM* | ·
Cc1cccc(NC(=O)c2ccccc2SCC(=O)NCc2ccco2)c1 | · | · | -0.1 | · | ? | ·
CCOc1ccc(NC(=O)c2c(NCc3cccs3)sc3c2CCCCC3)cc1 | -8.9% | 8.4% | 1.0 | · | -27.7% | -0.8%
CC(C)(C)OC(=O)NCCCC[C@H](NC(=O)c1nc[nH]c1C(=O)N[C@@H](CCCCNC(=O)OC(C)(C)C)C(=O)OC(C)(C)C)C(=O)OC(C)(C)C | -7.8% | 0.3% | 0.1 | ? | 10.2% | -14.1%
COc1ccc(CCNC(=O)c2cc3c(s2)-c2c(C)cccc2OC3)cc1OC | · | · | -1.1 | · | ? | ·
CCCn1nnc(NCc2ccc(OCc3cccs3)c(OC)c2)n1 | -3.3% | -0.4% | -10.3 | 8.2µM* | -0.2% | ·
CC(C)(C)OC(=O)N1CCC(c2c(C(=O)NCc3ccccc3)cnn2-c2ccccc2)CC1 | 9.1% | -0.6% | 2.8 | -20.1% | -21.7% | -1.7%
CN1/C(=C\C(=O)COC(=O)c2ccc(O)cc2)C(C)(C)c2ccccc21 | 64.6% | 3.7% | 3.1 | 1.7% | ? | 0.4%
